Assay results published in the supplement of paper PMC11732987, “Enantioselective OTUD7B fragment discovery through chemoproteomics screening and high-throughput optimisation” (Communications Chemistry, 2025).

Assays:
Assay in all cases: log2 ratio of Biotin-Ahx-Ub-VS probe labelling (fragment/DMSO); higher = less target engagement (more negative = stronger competition), active = hit call of the paper (q ≤ 0.05, log2 ratio ≤ -1)
Conditions in all cases: compound concentration: 200 uM; treatment time: 3 h
USP34 = USP34 (UniProt Q70CQ2)
Procedure, shortened: (§1)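 Each value is an average log2 ratio of fragment to vehicle, tested by unpaired t-test. The underlying Spectronaut label-free quantities were global-median-normalised, and only proteins with ≥2 unique peptides were included. Triplicate HEK293T lysate samples (495 µg) were exposed to fragment at 200 µM or vehicle for 3 h, then to Biotin-Ahx-Ub-VS at 0.5 µM final for 1 h, before NeutrAvidin enrichment of labelled DUBs, LysC and trypsin digestion, and diaPASEF LC-MS/MS.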

USP36 = target: T1, USP36 (UniProt Q9P275)
T1 sequence (whole entry): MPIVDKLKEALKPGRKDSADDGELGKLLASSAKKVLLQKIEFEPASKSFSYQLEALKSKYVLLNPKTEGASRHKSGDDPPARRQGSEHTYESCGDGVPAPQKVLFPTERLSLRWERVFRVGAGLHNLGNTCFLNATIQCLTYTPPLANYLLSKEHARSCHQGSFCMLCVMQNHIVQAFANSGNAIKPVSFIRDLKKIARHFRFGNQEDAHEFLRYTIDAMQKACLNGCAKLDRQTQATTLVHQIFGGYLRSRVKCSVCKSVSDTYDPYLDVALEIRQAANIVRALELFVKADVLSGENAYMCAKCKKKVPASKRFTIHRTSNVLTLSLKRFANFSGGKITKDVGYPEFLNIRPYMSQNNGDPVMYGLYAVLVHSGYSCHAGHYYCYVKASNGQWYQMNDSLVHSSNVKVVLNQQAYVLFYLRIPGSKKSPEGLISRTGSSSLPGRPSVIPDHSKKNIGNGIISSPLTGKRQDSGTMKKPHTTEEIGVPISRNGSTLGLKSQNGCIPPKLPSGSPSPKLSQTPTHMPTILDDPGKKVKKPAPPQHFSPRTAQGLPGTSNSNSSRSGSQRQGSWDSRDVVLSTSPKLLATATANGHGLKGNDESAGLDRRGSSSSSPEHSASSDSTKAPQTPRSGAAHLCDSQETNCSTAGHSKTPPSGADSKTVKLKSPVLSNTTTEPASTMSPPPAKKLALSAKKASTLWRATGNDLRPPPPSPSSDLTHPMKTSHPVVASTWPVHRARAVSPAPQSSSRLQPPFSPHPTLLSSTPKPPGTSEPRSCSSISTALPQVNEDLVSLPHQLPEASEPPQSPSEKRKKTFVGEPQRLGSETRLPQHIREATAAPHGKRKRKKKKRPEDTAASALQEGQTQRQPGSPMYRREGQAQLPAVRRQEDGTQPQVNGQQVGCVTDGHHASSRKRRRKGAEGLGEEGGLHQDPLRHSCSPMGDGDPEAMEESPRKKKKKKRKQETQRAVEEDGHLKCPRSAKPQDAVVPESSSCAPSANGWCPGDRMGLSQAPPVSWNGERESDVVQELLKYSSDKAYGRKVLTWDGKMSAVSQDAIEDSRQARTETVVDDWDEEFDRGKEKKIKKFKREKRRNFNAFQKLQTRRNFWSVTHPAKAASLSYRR
Procedure, shortened: as §1

USP38 = target: T2, USP38 (UniProt Q8NB14)
T2 sequence (whole entry): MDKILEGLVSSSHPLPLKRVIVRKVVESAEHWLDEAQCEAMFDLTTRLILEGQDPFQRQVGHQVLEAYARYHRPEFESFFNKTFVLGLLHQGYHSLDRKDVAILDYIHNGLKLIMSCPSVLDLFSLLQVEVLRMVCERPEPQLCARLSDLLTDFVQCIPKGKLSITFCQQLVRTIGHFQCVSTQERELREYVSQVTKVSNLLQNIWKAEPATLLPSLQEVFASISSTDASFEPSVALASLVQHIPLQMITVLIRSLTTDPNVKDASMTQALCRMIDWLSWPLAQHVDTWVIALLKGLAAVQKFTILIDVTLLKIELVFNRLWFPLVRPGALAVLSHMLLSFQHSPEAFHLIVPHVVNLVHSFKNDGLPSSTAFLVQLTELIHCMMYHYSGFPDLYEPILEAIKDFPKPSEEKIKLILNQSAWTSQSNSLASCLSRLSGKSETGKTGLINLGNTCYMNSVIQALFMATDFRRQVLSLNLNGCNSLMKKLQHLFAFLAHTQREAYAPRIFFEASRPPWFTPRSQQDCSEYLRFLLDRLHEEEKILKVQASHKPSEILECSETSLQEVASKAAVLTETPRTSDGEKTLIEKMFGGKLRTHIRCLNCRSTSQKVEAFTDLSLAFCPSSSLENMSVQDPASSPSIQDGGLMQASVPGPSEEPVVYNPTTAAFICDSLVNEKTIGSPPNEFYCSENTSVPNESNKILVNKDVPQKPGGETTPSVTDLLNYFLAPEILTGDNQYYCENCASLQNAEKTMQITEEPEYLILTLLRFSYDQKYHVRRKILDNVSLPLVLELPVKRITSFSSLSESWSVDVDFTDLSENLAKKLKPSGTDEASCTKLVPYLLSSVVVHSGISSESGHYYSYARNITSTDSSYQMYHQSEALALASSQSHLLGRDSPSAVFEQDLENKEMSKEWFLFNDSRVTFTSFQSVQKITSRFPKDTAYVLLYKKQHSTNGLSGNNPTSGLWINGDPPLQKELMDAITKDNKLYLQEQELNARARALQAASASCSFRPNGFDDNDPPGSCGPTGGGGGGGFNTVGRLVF
Procedure, shortened: as §1

USP39 = target: T3, USP39 (UniProt Q53GS9)
T3 sequence (whole entry): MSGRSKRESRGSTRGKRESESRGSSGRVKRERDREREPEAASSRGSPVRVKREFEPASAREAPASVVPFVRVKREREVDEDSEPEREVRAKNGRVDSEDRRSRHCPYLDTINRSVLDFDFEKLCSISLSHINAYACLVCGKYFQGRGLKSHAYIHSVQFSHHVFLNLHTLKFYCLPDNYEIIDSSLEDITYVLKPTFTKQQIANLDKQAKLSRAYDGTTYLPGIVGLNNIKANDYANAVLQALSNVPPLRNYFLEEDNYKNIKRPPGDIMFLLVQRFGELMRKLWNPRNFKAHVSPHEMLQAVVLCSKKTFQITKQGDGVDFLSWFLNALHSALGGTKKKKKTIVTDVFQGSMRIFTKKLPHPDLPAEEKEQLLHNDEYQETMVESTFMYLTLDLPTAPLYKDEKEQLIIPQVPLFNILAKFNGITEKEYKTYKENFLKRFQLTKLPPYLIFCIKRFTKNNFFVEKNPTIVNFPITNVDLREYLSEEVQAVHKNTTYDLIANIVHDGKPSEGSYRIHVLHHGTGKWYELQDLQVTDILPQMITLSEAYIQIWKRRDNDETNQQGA
Procedure, shortened: as §1

USP4 = target: T4, USP4 (UniProt Q13107)
T4 sequence (whole entry): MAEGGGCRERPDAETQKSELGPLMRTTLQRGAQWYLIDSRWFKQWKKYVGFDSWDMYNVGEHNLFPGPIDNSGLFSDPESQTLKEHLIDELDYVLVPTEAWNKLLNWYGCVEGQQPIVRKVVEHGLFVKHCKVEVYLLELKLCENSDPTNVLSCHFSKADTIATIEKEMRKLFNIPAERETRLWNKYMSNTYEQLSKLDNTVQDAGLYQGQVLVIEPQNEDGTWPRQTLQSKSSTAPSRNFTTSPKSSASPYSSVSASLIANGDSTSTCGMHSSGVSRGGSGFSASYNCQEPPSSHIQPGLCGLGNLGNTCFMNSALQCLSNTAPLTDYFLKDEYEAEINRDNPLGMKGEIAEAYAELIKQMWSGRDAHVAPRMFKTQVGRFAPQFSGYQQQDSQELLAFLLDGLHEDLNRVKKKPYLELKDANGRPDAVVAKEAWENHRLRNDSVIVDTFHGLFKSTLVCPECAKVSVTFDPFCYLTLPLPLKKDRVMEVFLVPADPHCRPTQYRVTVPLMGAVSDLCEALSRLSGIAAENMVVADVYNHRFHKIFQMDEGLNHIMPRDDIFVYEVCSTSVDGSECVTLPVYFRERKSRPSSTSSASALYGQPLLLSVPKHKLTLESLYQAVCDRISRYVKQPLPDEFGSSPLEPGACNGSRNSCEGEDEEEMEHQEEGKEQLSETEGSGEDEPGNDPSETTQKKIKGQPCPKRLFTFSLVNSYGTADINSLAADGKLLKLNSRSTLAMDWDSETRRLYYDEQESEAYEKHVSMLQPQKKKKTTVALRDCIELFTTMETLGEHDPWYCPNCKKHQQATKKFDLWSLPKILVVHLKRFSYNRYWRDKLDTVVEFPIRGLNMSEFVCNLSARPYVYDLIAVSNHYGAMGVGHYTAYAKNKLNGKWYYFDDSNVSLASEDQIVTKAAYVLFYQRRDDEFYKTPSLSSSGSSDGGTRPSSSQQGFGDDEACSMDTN
Procedure, shortened: as §1

Measured: log2 ratio of Biotin-Ahx-Ub-VS probe labelling

USP34, sequence (Q70CQ2 whole entry, the tested form may be a part): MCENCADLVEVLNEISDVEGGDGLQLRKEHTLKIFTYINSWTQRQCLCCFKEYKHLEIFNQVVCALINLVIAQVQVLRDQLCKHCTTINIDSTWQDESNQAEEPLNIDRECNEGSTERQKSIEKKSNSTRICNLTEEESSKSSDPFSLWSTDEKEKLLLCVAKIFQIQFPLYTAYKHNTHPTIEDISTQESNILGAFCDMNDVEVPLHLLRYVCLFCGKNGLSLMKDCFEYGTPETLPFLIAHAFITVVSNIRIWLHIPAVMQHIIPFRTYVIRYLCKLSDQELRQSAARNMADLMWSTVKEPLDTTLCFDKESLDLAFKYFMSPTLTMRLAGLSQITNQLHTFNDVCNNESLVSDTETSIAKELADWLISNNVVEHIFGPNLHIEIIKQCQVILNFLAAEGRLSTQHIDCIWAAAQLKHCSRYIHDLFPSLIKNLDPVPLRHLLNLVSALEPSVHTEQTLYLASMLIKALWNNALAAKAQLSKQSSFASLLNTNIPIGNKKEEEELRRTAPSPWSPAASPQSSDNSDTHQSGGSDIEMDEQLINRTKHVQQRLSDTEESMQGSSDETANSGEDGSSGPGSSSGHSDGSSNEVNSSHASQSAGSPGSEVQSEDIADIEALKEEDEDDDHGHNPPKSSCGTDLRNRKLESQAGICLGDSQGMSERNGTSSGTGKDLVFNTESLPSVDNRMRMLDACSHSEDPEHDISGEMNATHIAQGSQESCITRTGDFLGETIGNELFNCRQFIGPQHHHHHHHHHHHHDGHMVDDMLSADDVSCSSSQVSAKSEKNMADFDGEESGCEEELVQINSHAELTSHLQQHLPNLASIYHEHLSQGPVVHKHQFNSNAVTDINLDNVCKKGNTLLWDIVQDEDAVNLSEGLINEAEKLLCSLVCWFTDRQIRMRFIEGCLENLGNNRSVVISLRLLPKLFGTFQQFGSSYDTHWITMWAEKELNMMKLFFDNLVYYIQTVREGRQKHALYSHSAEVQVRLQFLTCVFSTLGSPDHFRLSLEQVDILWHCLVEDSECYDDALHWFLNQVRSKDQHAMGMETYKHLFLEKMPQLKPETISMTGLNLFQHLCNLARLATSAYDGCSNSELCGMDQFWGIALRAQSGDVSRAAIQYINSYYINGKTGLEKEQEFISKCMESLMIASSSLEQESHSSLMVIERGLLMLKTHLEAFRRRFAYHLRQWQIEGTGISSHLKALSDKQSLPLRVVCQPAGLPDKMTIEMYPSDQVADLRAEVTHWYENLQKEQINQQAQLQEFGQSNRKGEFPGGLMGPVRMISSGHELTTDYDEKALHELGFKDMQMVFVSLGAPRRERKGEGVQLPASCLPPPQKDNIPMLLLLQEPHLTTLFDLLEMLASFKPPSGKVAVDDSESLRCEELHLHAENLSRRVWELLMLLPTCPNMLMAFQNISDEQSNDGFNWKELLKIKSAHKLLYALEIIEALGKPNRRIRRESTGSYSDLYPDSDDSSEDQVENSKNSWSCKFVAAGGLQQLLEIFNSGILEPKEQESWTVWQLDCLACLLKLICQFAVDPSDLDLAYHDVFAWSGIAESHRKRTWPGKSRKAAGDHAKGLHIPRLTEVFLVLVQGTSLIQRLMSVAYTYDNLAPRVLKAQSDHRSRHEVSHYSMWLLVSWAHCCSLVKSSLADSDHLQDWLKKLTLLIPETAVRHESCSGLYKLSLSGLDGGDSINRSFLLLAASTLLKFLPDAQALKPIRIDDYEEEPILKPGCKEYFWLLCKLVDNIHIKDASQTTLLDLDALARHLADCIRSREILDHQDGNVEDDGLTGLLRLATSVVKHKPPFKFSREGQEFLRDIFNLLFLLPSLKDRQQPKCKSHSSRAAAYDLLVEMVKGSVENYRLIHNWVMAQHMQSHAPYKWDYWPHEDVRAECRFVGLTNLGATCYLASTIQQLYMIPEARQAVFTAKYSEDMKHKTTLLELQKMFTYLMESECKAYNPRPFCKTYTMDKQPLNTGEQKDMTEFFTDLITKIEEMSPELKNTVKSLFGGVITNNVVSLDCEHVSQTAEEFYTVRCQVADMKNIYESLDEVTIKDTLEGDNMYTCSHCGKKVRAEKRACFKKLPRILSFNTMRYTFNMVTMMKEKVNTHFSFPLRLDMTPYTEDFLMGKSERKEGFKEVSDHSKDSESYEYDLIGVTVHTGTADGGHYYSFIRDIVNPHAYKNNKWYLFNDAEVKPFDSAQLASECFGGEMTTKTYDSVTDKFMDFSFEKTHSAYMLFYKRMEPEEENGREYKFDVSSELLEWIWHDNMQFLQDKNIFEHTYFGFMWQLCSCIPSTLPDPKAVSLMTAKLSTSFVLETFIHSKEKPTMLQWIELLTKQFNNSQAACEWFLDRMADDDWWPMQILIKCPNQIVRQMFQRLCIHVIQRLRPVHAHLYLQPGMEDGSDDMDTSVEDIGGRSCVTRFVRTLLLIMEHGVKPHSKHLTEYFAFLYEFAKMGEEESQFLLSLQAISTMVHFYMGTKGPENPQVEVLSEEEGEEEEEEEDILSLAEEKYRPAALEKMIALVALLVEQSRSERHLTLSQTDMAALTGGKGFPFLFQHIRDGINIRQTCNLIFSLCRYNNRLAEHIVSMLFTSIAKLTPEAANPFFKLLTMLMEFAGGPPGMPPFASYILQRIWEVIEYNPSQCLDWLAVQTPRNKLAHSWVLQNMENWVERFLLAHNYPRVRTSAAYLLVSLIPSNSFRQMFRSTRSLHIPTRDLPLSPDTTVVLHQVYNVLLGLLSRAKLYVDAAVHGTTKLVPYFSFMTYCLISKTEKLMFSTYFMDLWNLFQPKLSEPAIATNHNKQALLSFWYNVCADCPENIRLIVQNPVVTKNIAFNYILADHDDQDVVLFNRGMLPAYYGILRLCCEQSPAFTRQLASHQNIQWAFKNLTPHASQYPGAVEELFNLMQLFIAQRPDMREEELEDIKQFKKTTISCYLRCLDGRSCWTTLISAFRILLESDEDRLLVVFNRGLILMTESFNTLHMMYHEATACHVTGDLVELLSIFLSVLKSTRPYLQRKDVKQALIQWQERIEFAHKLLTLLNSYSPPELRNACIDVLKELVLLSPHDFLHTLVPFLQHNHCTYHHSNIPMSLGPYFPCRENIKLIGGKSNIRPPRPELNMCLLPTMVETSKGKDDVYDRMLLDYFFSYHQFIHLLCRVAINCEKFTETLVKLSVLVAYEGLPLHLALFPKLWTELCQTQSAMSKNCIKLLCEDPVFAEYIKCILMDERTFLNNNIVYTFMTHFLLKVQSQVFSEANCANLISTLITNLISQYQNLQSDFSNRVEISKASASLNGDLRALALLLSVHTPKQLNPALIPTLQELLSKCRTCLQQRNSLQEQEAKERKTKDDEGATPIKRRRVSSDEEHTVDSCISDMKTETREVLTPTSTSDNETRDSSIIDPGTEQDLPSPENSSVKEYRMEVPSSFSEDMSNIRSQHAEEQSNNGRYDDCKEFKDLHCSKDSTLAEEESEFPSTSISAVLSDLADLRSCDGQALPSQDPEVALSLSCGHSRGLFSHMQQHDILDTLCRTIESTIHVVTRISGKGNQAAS

Cc1c(NC(=O)CCl)c(=O)n(-c2ccccc2)n1C
inactive: USP34 -0.0386 | USP36 -0.0835 | USP38 -0.177 | USP39 -0.16 | USP4 0.0206
